Data as given in ChEMBL document CHEMBL3988442, “University of Dundee, Small-Polar-MMV Screening Library” (2021).
For some assays here: Measured potencies and affinities stand elsewhere.

How the values were obtained:
Design in all cases: scale not given: direction of the effect not stated beside the values
[1] = molecular target: Protein translocase subunit SecA (Escherichia coli (strain K12)) (UniProt P10408); experiment: Assay to Identify E. coli SecA ATPase Inhibitors; type: functional; settings: 30 µM
Sequence of Protein translocase subunit SecA (Escherichia coli (strain K12)) (P10408 whole entry): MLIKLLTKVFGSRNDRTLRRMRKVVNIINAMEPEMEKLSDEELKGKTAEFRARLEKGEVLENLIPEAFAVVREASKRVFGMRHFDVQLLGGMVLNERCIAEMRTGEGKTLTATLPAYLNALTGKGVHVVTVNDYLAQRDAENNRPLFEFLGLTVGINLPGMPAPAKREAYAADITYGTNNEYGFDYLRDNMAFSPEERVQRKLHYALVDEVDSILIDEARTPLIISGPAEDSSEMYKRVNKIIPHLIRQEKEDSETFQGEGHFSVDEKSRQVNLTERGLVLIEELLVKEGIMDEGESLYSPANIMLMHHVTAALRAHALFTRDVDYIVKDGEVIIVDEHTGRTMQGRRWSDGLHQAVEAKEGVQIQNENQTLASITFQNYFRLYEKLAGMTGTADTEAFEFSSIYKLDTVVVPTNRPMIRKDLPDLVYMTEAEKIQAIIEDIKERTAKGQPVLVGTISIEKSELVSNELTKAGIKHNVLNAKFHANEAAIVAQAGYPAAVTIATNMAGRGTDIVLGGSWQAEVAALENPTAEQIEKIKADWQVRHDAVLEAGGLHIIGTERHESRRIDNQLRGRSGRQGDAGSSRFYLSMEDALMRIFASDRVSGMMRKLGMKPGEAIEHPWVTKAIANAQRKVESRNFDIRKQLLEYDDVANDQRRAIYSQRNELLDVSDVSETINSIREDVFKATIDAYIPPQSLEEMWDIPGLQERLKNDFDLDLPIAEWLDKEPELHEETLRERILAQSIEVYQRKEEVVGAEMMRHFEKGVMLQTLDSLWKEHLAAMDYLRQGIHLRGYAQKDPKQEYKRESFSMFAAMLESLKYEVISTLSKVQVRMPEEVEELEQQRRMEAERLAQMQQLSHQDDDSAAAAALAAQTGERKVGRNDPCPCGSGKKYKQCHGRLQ

[2] = molecular target: T1, Ubiquitin-activating enzyme e1, putative (Leishmania donovani (strain BPK282A1)) (UniProt E9BSI1); experiment: Leishmania donovani Ubiquitin Activating Enzyme (LdE1); type: functional; settings: 30 µM
T1 sequence (whole entry): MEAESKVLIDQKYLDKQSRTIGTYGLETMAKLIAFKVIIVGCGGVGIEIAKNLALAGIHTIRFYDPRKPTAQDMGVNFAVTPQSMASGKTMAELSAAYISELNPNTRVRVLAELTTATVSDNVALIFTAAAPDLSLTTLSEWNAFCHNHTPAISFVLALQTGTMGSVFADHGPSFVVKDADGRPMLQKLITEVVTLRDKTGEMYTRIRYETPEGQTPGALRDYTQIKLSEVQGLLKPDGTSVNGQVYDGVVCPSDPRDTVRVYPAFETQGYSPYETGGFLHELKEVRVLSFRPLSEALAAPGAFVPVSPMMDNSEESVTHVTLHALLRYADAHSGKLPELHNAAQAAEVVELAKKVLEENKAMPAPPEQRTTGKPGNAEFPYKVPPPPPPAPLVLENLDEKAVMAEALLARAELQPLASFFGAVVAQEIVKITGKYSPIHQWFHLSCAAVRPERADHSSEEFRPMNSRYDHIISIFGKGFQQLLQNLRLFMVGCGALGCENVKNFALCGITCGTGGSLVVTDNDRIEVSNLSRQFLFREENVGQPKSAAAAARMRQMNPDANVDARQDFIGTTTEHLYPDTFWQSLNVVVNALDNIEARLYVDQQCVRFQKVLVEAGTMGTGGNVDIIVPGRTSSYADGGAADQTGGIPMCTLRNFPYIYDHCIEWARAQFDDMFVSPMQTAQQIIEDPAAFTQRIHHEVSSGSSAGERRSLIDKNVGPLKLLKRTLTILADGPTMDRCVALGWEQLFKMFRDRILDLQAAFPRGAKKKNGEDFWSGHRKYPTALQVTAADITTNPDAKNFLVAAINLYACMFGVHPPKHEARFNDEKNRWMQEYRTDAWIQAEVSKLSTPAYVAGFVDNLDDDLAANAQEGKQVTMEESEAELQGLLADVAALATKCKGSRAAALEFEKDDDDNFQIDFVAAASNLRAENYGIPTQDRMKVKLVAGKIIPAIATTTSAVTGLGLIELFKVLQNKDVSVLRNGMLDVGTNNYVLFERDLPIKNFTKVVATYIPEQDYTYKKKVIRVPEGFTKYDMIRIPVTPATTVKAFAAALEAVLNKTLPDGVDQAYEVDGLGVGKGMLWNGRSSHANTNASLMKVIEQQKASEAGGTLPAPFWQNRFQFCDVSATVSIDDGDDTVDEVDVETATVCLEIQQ

[3] = molecular target: AMP-activated protein kinase, AMPK (Homo sapiens) (UniProt P54646+O43741+P54619+Q9UGJ0+Q9Y478+Q13131+Q9UGI9); experiment: AMP-dependent Kinase enzyme assay. An in vitro enzyme assay that detects ADP turnover that is directly proportional to AMPK activity. This uses naive AMPK that is activated during the assay with MK-8722; type: functional; settings: 30 µM
[4] = molecular target: Sialic acid-binding Ig-like lectin 9 (Homo sapiens) (UniProt Q9Y336); experiment: Hs-Siglec9 ALPHAscreen SOP 20170721; settings: 10 µM
Sequence of Sialic acid-binding Ig-like lectin 9 (Homo sapiens) (Q9Y336 whole entry): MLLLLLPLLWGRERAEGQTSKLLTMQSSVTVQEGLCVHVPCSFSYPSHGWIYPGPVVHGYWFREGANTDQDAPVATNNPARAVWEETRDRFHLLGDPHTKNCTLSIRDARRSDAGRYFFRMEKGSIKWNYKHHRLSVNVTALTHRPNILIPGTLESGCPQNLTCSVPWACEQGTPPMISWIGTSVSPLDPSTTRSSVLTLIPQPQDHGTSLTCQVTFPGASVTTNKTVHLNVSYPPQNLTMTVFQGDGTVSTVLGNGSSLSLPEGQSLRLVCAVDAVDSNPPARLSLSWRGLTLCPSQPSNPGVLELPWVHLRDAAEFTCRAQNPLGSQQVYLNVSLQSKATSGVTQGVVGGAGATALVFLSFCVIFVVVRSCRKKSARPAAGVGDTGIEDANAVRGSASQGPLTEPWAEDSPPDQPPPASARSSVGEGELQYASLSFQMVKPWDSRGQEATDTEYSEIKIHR

[5] = test system: Trypanosoma cruzi; experiment: Trypanosoma cruzi phosphomannomutase and mannose-1-phosphate guanylyltransferase assay; type: functional; settings: 10 µM
[6] = molecular target: T2, Arginase-2, mitochondrial (Homo sapiens) (UniProt P78540); experiment: in vitro enzyme assay to detect the production of urea directly proportional to the activity of Arginase II; type: functional; settings: 33.3 µM; also: in the data most compounds retested in dose-response had high values
T2 sequence (whole entry): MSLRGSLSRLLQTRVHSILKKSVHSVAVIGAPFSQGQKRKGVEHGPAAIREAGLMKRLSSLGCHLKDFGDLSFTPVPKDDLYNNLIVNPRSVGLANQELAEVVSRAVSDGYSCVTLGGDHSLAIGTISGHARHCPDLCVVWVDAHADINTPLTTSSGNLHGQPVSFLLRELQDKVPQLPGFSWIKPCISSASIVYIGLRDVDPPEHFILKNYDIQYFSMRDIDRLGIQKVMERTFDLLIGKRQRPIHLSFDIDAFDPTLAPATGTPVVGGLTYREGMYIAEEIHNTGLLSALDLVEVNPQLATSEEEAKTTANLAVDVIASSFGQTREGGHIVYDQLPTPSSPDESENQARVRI

[7] = molecular target: T3, Proteasome subunit beta (Trypanosoma cruzi) (UniProt O96673); experiment: Trypanosoma cruzi proteasome chymotrypsin-like activity (TcProtChymo) assay.; also: in the data most compounds retested in dose-response had high values; type: functional; settings: 9.37 µM
T3 sequence (whole entry): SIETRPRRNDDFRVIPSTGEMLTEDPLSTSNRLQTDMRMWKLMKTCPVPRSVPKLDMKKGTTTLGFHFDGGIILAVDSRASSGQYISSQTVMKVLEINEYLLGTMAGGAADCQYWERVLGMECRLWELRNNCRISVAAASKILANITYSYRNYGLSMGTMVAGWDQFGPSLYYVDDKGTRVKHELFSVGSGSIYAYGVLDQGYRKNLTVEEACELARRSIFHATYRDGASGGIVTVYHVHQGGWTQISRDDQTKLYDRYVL

[8] = species: Homo sapiens; experiment: To identify inhibition of the IFN signalling (Jak-Stat) pathway via expression of an eGFP reporter gene under the control of an IFN-stimulated response element (ISRE) containing MxA promoter.; type: functional; settings: 30 µM
[9] = molecular target: T4, Tyrosyl-tRNA synthetase, putative (Trypanosoma cruzi (strain CL Brener)) (UniProt Q4DSP6); experiment: Trypanosoma cruzi tyrosyl tRNA synthetase (TcYRS) _High Tyrosine SOP; type: functional; settings: 30 µM; also: in the data most compounds retested in dose-response had high values
T4 sequence (whole entry): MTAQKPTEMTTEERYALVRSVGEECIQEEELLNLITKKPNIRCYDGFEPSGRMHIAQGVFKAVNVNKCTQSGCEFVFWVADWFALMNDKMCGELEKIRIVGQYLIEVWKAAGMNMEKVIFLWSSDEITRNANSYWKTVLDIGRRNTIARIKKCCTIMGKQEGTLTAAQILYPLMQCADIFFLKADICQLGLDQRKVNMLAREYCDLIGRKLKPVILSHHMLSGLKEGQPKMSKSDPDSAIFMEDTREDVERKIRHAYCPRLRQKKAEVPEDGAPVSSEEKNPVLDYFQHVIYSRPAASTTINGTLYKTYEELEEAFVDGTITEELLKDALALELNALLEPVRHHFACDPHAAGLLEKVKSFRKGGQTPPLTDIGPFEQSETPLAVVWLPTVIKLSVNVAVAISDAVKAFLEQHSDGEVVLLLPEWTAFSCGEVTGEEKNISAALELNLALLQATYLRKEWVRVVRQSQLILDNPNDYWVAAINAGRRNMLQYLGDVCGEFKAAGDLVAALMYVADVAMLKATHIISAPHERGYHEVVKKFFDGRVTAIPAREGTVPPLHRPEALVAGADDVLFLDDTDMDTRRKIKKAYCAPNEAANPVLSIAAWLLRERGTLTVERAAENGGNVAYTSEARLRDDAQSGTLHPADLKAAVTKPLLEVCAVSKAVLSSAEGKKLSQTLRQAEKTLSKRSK

[10] = molecular target: T4, Tyrosyl-tRNA synthetase, putative (Trypanosoma cruzi (strain CL Brener)); experiment: Trypanosoma cruzi tyrosyl tRNA synthetase (TcYRS) SOP; type: functional; settings: 30 µM
[11] = molecular target: Chromo domain-containing protein 1 (Saccharomyces cerevisiae (strain ATCC 204508 / S288c) (Baker's yeast)) (UniProt P32657); experiment: ScCHD-1 Enzyme Inhibition Assay; type: functional; settings: 30 µM; also: in the data most compounds retested in dose-response had high values
Sequence of Chromo domain-containing protein 1 (Saccharomyces cerevisiae (strain ATCC 204508 / S288c) (Baker's yeast)) (P32657 whole entry, the tested form may be a part): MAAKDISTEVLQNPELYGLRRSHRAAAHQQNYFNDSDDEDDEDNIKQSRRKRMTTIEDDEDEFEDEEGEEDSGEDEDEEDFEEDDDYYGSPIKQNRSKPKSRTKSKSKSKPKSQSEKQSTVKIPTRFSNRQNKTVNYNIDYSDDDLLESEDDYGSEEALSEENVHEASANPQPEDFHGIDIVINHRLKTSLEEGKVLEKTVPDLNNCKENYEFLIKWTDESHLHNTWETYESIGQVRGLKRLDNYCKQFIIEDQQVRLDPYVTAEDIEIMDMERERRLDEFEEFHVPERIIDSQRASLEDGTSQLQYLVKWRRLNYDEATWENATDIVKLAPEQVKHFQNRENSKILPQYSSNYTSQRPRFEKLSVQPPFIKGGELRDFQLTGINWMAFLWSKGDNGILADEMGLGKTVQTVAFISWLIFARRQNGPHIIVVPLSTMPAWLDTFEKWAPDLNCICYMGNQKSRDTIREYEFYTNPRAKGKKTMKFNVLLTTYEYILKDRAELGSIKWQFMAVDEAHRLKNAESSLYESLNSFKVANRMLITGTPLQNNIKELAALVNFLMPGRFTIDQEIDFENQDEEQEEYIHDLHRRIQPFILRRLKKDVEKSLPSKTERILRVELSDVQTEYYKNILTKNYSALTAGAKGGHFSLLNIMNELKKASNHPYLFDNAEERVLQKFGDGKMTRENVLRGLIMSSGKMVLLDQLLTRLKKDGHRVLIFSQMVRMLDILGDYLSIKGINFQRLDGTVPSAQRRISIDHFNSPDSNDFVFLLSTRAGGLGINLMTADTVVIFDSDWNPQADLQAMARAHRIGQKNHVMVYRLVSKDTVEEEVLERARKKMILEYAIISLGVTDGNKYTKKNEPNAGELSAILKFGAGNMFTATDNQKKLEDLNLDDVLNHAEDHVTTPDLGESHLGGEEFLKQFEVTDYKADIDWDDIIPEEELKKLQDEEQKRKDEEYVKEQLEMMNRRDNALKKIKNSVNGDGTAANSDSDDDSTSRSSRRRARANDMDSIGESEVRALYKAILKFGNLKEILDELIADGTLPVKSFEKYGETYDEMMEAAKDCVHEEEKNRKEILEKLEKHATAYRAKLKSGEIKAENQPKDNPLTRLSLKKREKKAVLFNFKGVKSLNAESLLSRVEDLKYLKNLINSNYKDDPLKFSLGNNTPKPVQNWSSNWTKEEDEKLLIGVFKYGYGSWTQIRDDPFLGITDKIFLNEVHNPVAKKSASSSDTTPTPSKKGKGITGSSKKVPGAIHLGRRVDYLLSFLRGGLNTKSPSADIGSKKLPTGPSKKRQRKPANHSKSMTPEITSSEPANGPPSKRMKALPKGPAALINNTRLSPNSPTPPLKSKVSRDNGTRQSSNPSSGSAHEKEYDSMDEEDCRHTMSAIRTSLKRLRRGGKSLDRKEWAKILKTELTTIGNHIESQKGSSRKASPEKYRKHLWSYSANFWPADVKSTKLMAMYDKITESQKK

| SMILES | Percent Effect [1] [%] | Percent Effect [2] [%] | Percent Effect [3] [%] | Percent Effect [4] [%] | Percent Effect [5] [%] | Percent Effect [6] [%] | Percent Effect [7] [%] | Percent Effect [8] [%] | Percent Effect [9] [%] | Percent Effect [10] [%] | Percent Effect [11] [%] |
| --- | --- | --- | --- | --- | --- | --- | --- | --- | --- | --- | --- |
| Cc1cnn(CC2CN(CCS(=O)(=O)c3ccccc3)CCO2)c1 (configuration not stated) | -8.49 | 0 | 0.043 | -0.479 | -2.25 | -0.248 | 5.41 | 12.1 | 5.38 | 1.24 | -5.16 |
| Cc1ncc2c(n1)CN(Cc1nnc(-c3occc3C)o1)CC2 | -2.4 | 18.9 | -24.9 | 14.5 | 6.04 | 2.03 | 6.82 | -0.684 | 22.8 | 30.5 | -8.36 |
| O=C(N[C@@H]1CN(Cc2cccs2)[C@@H]2CCCO[C@@H]21)C1CC1 | 2.58 | 8 | 2.54 | 23.2 | -7.34 | -53.6 | 13.3 | 1.32 | 2.08 | 20 | -6.29 |
| O=C(c1cccn1Cc1cccs1)N1CCN(C(=O)C2CC2)CC1 | -6.16 | 13 | 1.66 | 2.72 | 1.5 | -0.712 | 0.845 | 9.85 | 8.74 | 21.9 | 1.63 |
| CN1CCN(c2ncc3c(=O)n(-c4cccc(F)c4)c(=O)[nH]c3n2)CC1 | 0.451 | 13.2 | 0.333 | -0.649 | -1.27 | 7.1 | 18.9 | -9.16 | 4.25 | 10.4 | 92.2 |
| O=C(NCCc1ccc(Cl)s1)NCc1nnc2n1CCC2 | -5.75 | 18.4 | -1.91 | -9.75 | -6.07 | -3.96 | 15.5 | 4.94 | 4.43 | 11.1 | -7.66 |
| Cc1nn(C)c(C)c1C1CCCN1C(=O)c1ccc(Cl)o1 (configuration not stated) | -4.75 | 2.7 | 0.29 | -6.5 | 4.88 | -3.33 | 1.27 | 5.89 | 4.95 | -6.1 | 1.72 |
| CCn1cc(NC(=O)C2CCN(CCOC(C)C)CC2)cn1 | -6.99 | 7.89 | -2.47 | -0.756 | -6.07 | -3.6 | 3.98 | 6.54 | 2.46 | 3.7 | 0.215 |
| COc1ccc(F)cc1S(=O)(=O)NCC(c1cccn1C)N(C)C (configuration not stated) | -3.57 | 8.22 | -1.87 | -2.56 | 0.196 | 3.64 | 11.5 | 7.4 | 7.53 | 20 | -6.57 |
| COc1ccccc1CC(=O)NCCCN1CCCC1C(=O)N(C)C (configuration not stated) | -0.00806 | 8.22 | -2.99 | 6.95 | 2.35 | 8.64 | 18.6 | -15.4 | 6.45 | -2.5 | -6.6 |
| CC(=O)N1CCC(c2cncc(Oc3ccccc3)n2)CC1 | -10 | 0 | 9.22 | -2.36 | -4.33 | -1.17 | 8.19 | 14 | -1.06 | 3.85 | -3.75 |
| COc1ccc(C)cc1CSCCn1nc2ccccn2c1=O | -4.01 | 20.8 | -1.24 | -10.9 | 4.6 | -1.47 | 12.7 | 11.9 | 3.81 | 21.2 | -22.4 |
| COc1ccc(OC)c(C(C)Nc2nc3c(C)nn(C)c3c(=O)n2C)c1 (configuration not stated) | -5.58 | -5.2 | 5.05 | 1.13 | -6.2 | -22.1 | 14.8 | 38.9 | -2.15 | -3.7 | -5.55 |
| C[C@@H]1CN(C2(C(=O)N3CCCCCC3)Cc3ccccc3C2)C[C@H](C)O1 | -2.48 | 6.94 | -6.6 | 11 | 6.51 | 3.97 | -0.702 | -2.77 | 2.1 | 2.56 | -1.63 |
| COc1ccc(C(C(=O)O)N2CCCN(C3CCCCC3)CC2)cn1 (configuration not stated) | -1.53 | 13.5 | -8.59 | 8.33 | 6.55 | -6.2 | 15.5 | -5.05 | 2.15 | 21 | -12.3 |
| COC(=O)CCNC(=O)c1ccoc1CN1c2ccccc2CC1C (configuration not stated) | -4.57 | 0 | 6.85 | 8.39 | 1.98 | -18.4 | 19.9 | 9.3 | 6.25 | 3.7 | -2.6 |
| O=C1COc2c(cccc2C(=O)N2CCCCC2Cn2cccn2)N1 (configuration not stated) | -1.42 | 10.4 | 2.71 | 5.65 | -2.84 | 3.16 | 14.6 | 10.8 | 6.67 | 11.8 | -12.7 |
| Cc1cnn(CC2CCCCN2Cc2nnc(C3CC3)n2C)c1 (configuration not stated) | -1.18 | -1.27 | 5 | -0.259 | 5.85 | 0.215 | 8.75 | -10.1 | 3.12 | 5.06 | -2.78 |
| Cc1noc(C)c1CN1CCN(Cc2ccncc2)c2ncccc2C1 | -3.04 | 8 | 4.68 | 2.81 | -6.5 | -1.17 | 2.56 | 16.7 | 7.45 | 8.97 | -0.129 |
| Cn1ncc2c1NC(=O)CC2c1ccccc1Cl (configuration not stated) | -6.92 | 10.5 | 5.36 | 7.02 | 3.6 | -5.92 | 6.62 | 16.4 | 1.06 | 5.2 | -0.659 |
| Cc1nn(C)c2c(N3CCN(C(=O)NC4CCCCC4)CC3)ncnc12 | -1.64 | 9.33 | -2.22 | -3.41 | -5.5 | 0.528 | 11.7 | 0.346 | 2.12 | 5.13 | -10.1 |
| Cc1nn(C)c(Cl)c1C(=O)NCC(c1ccsc1)N(C)C (configuration not stated) | -3.36 | 17.7 | -4.46 | -7.25 | 7.65 | 1.14 | 4.18 | -12.9 | 5.42 | 16.5 | -6.9 |
